Measurements published in PubChem BioAssay (Tox21).
Values without a mark were called inactive. Activity calls are given as the source filed them. Calls follow the shape of the full dose curve.

target: Acetylcholinesterase (Homo sapiens) (UniProt P22303); assay: Acetylcholinesterase (AChE) small molecule antagonists: enzyme-based qHTS assay with human liver microsomes (AID 1347399); details: Potency: qHTS inhibition; outcome: qHTS inhibition; series mostly up to 115 µM; activity change, negative = inhibition: at the top concentration; also: nearly all actives have a fitted effect of over 60% in size
Sequence (P22303 whole entry, looked up): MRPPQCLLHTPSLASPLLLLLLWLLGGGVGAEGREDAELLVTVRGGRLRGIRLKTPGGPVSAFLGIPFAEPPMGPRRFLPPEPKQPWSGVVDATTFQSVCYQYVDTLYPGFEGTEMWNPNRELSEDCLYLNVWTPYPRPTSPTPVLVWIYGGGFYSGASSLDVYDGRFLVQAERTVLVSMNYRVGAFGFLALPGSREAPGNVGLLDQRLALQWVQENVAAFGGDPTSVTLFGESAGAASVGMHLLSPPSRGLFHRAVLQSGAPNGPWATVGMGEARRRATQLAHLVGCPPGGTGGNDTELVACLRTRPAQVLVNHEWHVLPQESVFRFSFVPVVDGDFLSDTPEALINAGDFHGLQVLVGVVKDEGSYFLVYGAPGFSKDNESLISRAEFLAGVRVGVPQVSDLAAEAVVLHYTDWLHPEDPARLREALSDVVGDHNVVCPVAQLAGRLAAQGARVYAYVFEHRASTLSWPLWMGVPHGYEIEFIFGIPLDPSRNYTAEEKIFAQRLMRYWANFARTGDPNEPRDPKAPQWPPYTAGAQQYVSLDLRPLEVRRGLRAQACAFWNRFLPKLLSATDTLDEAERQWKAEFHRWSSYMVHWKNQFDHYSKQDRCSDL
Method in brief: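 Recombinant human AChE (50 mU/mL in the enzyme mix) and human liver microsomes (0.25 mg/mL final) were preincubated with compound and NADPH (0.25 mg/mL final) for 30 min at 37 C. Acetylthiocholine/DTNB was then added; thiocholine was read colorimetrically after 10 min at room temperature.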
% is scaled to controls: 0 for no effect and ±100 for the full control effect.

SMILES | Potency | activity change, negative = inhibition
CN1C(=O)CC[C@H]1c1cccnc1 | inactive | 
CCCCC(CC)COC(=O)c1ccccc1C(=O)O (stereo not given) |  | 3.36%
CC[C@]12CCCN3CCc4c(n(c5ccccc45)C(=O)C1)[C@@H]32 |  | -0.924% [at 53 µM]
SCCOCCOCCS |  | -6.43%
CN(c1nccc(=O)[nH]1)C1CCN(c2nc3ccccc3n2Cc2ccc(F)cc2)CC1 |  | 7.05% [at 53 µM]
CC[C@]1(O)C[C@H]2CN(CCc3c([nH]c4ccccc34)[C@@](C(=O)OC)(c3cc4c(cc3OC)N(C=O)[C@H]3[C@@](O)(C(=O)OC)[C@H](OC(C)=O)[C@]5(CC)C=CCN6CC[C@]43[C@@H]65)C2)C1 |  | -0.153% [at 53 µM]
NNC(=O)CP(=O)(c1ccccc1)c1ccccc1 |  | 1.68% [at 53 µM]
O=C(O)CONC(=O)c1ccccc1 |  | 0.54%
C=CC(C)(CCC=C(C)C)OC(=O)/C=C/c1ccccc1 (stereo not given) |  | -1.35%
Nc1nc2c(ncn2COC(CO)CO)c(=O)[nH]1 |  | 2.52% [at 53 µM]
CC(CO)(CO)C(=O)O |  | 0.291%
C[C@]12CCC(=O)C=C1CC[C@@H]1[C@@H]2[C@@H](O)C[C@@]2(C)[C@H]1CC[C@]2(O)C(=O)CO | inactive | 
Cc1nnc(NS(=O)(=O)c2ccc(N)cc2)s1 | inactive | 
Cc1cc(C)c(C(=O)O)c(C)c1 |  | -1.19%
CC1(C)CC(=O)CC(C)(C)N1 |  | -0.971%
Nc1ccc(O)c(N)c1 | inactive | 
Cc1cc2cc3c(C)cc(=O)oc3c(C)c2o1 |  | -2.52% [at 53 µM]
CCOC(=O)COc1ccc2c(C)c(CCN(CC)CC)c(=O)oc2c1Cl |  | -22.2% [at 53 µM]
CCCCOC(=O)C(C)OC(=O)CCC (stereo not given) |  | 3.37%
CCCC(C)C(=O)OCC (stereo not given) |  | 8.16%
